# Laboratory results from the supplement of paper PMC8728848.
# The sample as a whole holds a higher share of the strongest signals than the screen did.
# B1: WGA (Triticum vulgare) (protein)
# chain: QRCGEQGSNMECPNNLCCSQYGYCGMGGDYCGKGCQNGACWTSKRCGSQAGGATCPNNHCCSQYGHCGFGAEYCGAGCQGGPCRADIKCGSQSGGKLCPNNLCCSQWGFCGLGSEFCGGGCQSGACSTDKPCGKDAGGRVCTNNYCCSKWGSCGIGPGYCGAGCQSGGCDAVFAGAITANSTLLAE
# Experiments:
# Assay in all cases: glycan array binding signal (z-score within array); higher = stronger binding
# Conditions in all cases: glycan notation: IUPAC condensed, linker removed
# [1] = target: Fuc(a1-2)Gal(b1-3)GlcNAc(b1-3)[Fuc(a1-2)Gal(b1-3)GlcNAc(b1-6)]GalNAc
# How it was run: (§1)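 From the Consortium for Functional Glycomics database, 3228 arrays were curated, keeping only those whose protein sequence was available. Binding is given as a within-array Z-score averaged across arrays sharing a protein sequence and across linkers. Negative Z-scores can be read as non-binding.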
# [2] = target: Fuc(a1-2)Gal(b1-4)Fuc(a1-3)]GlcNAc(b1-2)Man(a1-3)[Fuc(a1-2)Gal(b1-4)[Fuc(a1-3)]GlcNAc(b1-2)Man(a1-6)]Man(b1-4)GlcNAc(b1-4)GlcNAc
# How it was run: as §1
# [3] = target: Fuc(a1-2)Gal(b1-4)GlcNAc(b1-2)Man(a1-3)[Fuc(a1-2)Gal(b1-4)GlcNAc(b1-2)Man(a1-6)]Man(b1-4)GlcNAc(b1-4)GlcNAc
# How it was run: as §1
# [4] = target: Fuc(a1-2)Gal(b1-4)[Fuc(a1-3)]GlcNAc(b1-2)Man(a1-3)[Fuc(a1-2)Gal(b1-4)[Fuc(a1-3)]GlcNAc(b1-2)Man(a1-6)]Man(b1-4)GlcNAc(b1-4)[Fuc(a1-6)]GlcNAc
# How it was run: as §1
# [5] = target: Fuc(a1-2)Gal(b1-4)[Fuc(a1-3)]GlcNAc(b1-3)Gal(b1-4)[Fuc(a1-3)]GlcNAc
# How it was run: as §1
# [6] = target: Fuc(a1-2)[Gal(a1-3)]Gal(b1-3)GalNAc(b1-3)Gal(a1-4)Gal(b1-4)Glc
# How it was run: as §1
# [7] = target: Fuc(a1-2)[Gal(a1-3)]Gal(b1-4)Glc
# How it was run: as §1
# [8] = target: Fuc(a1-2)[Gal(a1-3)]Gal(b1-4)[Fuc(a1-3)]Glc
# How it was run: as §1
# [9] = target: Fuc(a1-2)[GalNAc(a1-3)]Gal
# How it was run: as §1
# [10] = target: Fuc(a1-2)[GalNAc(a1-3)]Gal(b1-3)GlcNAc(b1-3)GalNAc
# How it was run: as §1
# [11] = target: Fuc(a1-2)[GalNAc(a1-4)]Gal(b1-4)GlcNAc
# How it was run: as §1
# [12] = target: Fuc(a1-3)[Gal(b1-4)]GlcNAc(b1-3)Gal(b1-4)[Fuc(a1-3)]GlcNAc
# How it was run: as §1
# [13] = target: Gal(b1-3)GalNAc(b1-3)Gal(a1-4)Gal(b1-4)Glc
# How it was run: as §1
# [14] = target: Gal(b1-3)GlcNAc(b1-3)Gal(b1-4)Glc
# How it was run: as §1
# [15] = target: Gal(b1-3)[Fuc(a1-4)]GlcNAc(b1-2)Man(a1-3)[Gal(b1-3)[Fuc(a1-4)]GlcNAc(b1-2)Man(a1-6)]Man(b1-4)GlcNAc(b1-4)[Fuc(a1-6)]GlcNAc
# How it was run: as §1
# [16] = target: Gal(b1-4)GlcNAc(b1-3)Gal(b1-4)Glc
# How it was run: as §1
# [17] = target: Gal(b1-4)GlcNAc(b1-3)Gal(b1-4)GlcNAc(b1-2)[Gal(b1-4)GlcNAc(b1-3)Gal(b1-4)GlcNAc(b1-6)]Man(a1-6)[Gal(b1-4)GlcNAc(b1-3)Gal(b1-4)GlcNAc(b1-2)Man(a1-3)]Man(b1-4)GlcNAc(b1-4)[Fuc(a1-6)]GlcNAc
# How it was run: as §1
# [18] = target: Gal(b1-4)GlcNAc(b1-3)Gal(b1-4)GlcNAc(b1-3)Gal(b1-4)GlcNAc(b1-3)Gal(b1-4)GlcNAc(b1-2)[Gal(b1-4)GlcNAc(b1-3)Gal(b1-4)GlcNAc(b1-3)Gal(b1-4)GlcNAc(b1-3)Gal(b1-4)GlcNAc(b1-6)]Man(a1-6)[Gal(b1-4)GlcNAc(b1-3)Gal(b1-4)GlcNAc(b1-3)Gal(b1-4)GlcNAc(b1-3)Gal(b1-4)GlcNAc(b1-2)Man(a1-3)]Man(b1-4)GlcNAc(b1-4)[Fuc(a1-6)]GlcNAc
# How it was run: as §1
# [19] = target: Gal(b1-4)GlcNAc(b1-3)Gal(b1-4)GlcNAc(b1-3)Gal(b1-4)GlcNAc(b1-3)Gal(b1-4)GlcNAc(b1-3)Gal(b1-4)GlcNAc(b1-2)[Gal(b1-4)GlcNAc(b1-3)Gal(b1-4)GlcNAc(b1-3)Gal(b1-4)GlcNAc(b1-3)Gal(b1-4)GlcNAc(b1-3)Gal(b1-4)GlcNAc(b1-6)]Man(a1-6)[Gal(b1-4)GlcNAc(b1-3)Gal(b1-4)GlcNAc(b1-3)Gal(b1-4)GlcNAc(b1-3)Gal(b1-4)GlcNAc(b1-3)Gal(b1-4)GlcNAc(b1-2)Man(a1-3)]Man(b1-4)GlcNAc(b1-4)[Fuc(a1-6)]GlcNAc
# How it was run: as §1
# [20] = target: Gal(b1-4)GlcNAc(b1-3)[Fuc(a1-3)GlcNAc(b1-6)]Gal(b1-4)Glc
# How it was run: as §1
# [21] = target: Gal6P(b1-4)GlcNAc
# How it was run: as §1
# [22] = target: Gal6S(b1-4)GlcNAc6S
# How it was run: as §1
# [23] = target: GalNAc(b1-3)Gal(a1-6)Gal(b1-4)Glc
# How it was run: as §1
# [24] = target: GalNAc(b1-4)GlcNAc
# How it was run: as §1
# [25] = target: GalNAc(b1-4)GlcNAc(b1-2)Man
# How it was run: as §1
# [26] = target: GalNAc(b1-4)GlcNAc(b1-3)GalNAc(b1-4)GlcNAc
# How it was run: as §1
# [27] = target: Glc(b1-4)Glc
# How it was run: as §1
# [28] = target: GlcNAc(a1-4)Gal(b1-4)GlcNAc
# How it was run: as §1
# [29] = target: GlcNAc(a1-4)Gal(b1-4)GlcNAc(b1-3)Gal(b1-4)Glc
# How it was run: as §1
# [30] = target: GlcNAc(a1-4)Gal(b1-4)GlcNAc(b1-3)Gal(b1-4)GlcNAc(b1-3)Gal(b1-4)GlcNAc
# How it was run: as §1
# [31] = target: GlcNAc(b1-3)Gal(b1-4)GlcNAc(b1-2)Man(a1-3)[GlcNAc(b1-3)Gal(b1-4)GlcNAc(b1-2)Man(a1-6)]Man(b1-4)GlcNAc(b1-4)[Fuc(a1-6)]GlcNAc
# How it was run: as §1
# [32] = target: GlcNAc(b1-3)Gal(b1-4)GlcNAc(b1-3)Gal(b1-4)GlcNAc
# How it was run: as §1
# [33] = target: GlcNAc(b1-3)Gal(b1-4)GlcNAc(b1-3)GalNAc
# How it was run: as §1
# [34] = target: GlcNAc(b1-4)GlcNAc(b1-4)GlcNAc
# How it was run: as §1
# [35] = target: GlcNAc(b1-4)GlcNAc(b1-4)GlcNAc(b1-4)GlcNAc(b1-4)GlcNAc
# How it was run: as §1
# [36] = target: GlcNAc(b1-4)GlcNAc(b1-4)GlcNAc(b1-4)GlcNAc(b1-4)GlcNAc(b1-4)GlcNAc
# How it was run: as §1
# [37] = target: Neu5Ac(a2-3)Gal(b1-4)GlcNAc(b1-2)Man
# How it was run: as §1
# [38] = target: Neu5Ac(a2-3)Gal(b1-4)GlcNAc(b1-3)Gal(b1-4)GlcNAc(b1-3)GalNAc
# How it was run: as §1
# [39] = target: Neu5Ac(a2-3)Gal(b1-4)GlcNAc(b1-3)Gal(b1-4)GlcNAc(b1-3)[Neu5Ac(a2-3)Gal(b1-4)GlcNAc(b1-3)Gal(b1-4)GlcNAc(b1-6)]GalNAc
# How it was run: as §1
# [40] = target: Neu5Ac(a2-6)Gal(b1-4)GlcNAc(b1-2)[Neu5Ac(a2-6)Gal(b1-4)GlcNAc(b1-4)]Man(a1-3)[GlcNAc(b1-4)][Neu5Ac(a2-6)Gal(b1-4)GlcNAc(b1-2)[Neu5Ac(a2-6)Gal(b1-4)GlcNAc(b1-6)]Man(a1-6)]Man(b1-4)GlcNAc(b1-4)GlcNAc
# How it was run: as §1
# [41] = target: Neu5Ac(a2-6)Gal(b1-4)GlcNAc(b1-3)Gal(b1-4)GlcNAc(b1-6)[Gal(b1-3)]GalNAc
# How it was run: as §1
# [42] = target: Neu5Ac(a2-6)Gal(b1-4)GlcNAc(b1-6)GalNAc
# How it was run: as §1
# [43] = target: Neu5Ac(a2-6)Gal(b1-4)GlcNAc6S
# How it was run: as §1
# [44] = target: Neu5Ac(a2-6)GlcNAc(b1-4)GlcNAc(b1-4)GlcNAc
# How it was run: as §1
# [45] = target: Neu5Ac(a2-8)Neu5Ac(a2-8)Neu5Ac(a2-3)Gal(b1-4)Glc
# How it was run: as §1
# [46] = target: Neu5Gc(a2-6)GalNAc
# How it was run: as §1
binder,measurement,setting,value
B1,glycan array binding signal (z-score),[1],-0.344
same,glycan array binding signal (z-score),[2],-0.173
same,glycan array binding signal (z-score),[3],-0.197
same,glycan array binding signal (z-score),[4],-0.297
same,glycan array binding signal (z-score),[5],-0.365
same,glycan array binding signal (z-score),[6],-0.364
same,glycan array binding signal (z-score),[7],-0.359
same,glycan array binding signal (z-score),[8],-0.309
same,glycan array binding signal (z-score),[9],-0.082
same,glycan array binding signal (z-score),[10],-0.299
same,glycan array binding signal (z-score),[11],3
same,glycan array binding signal (z-score),[12],-0.381
same,glycan array binding signal (z-score),[13],-0.328
same,glycan array binding signal (z-score),[14],-0.373
same,glycan array binding signal (z-score),[15],-0.172
same,glycan array binding signal (z-score),[16],-0.341
same,glycan array binding signal (z-score),[17],-0.132
same,glycan array binding signal (z-score),[18],0.022
same,glycan array binding signal (z-score),[19],0.244
same,glycan array binding signal (z-score),[20],-0.275
same,glycan array binding signal (z-score),[21],-0.418
same,glycan array binding signal (z-score),[22],-0.371
same,glycan array binding signal (z-score),[23],-0.316
same,glycan array binding signal (z-score),[24],2.78
same,glycan array binding signal (z-score),[25],2.71
same,glycan array binding signal (z-score),[26],2.8
same,glycan array binding signal (z-score),[27],-0.351
same,glycan array binding signal (z-score),[28],2.77
same,glycan array binding signal (z-score),[29],2.56
same,glycan array binding signal (z-score),[30],3.16
same,glycan array binding signal (z-score),[31],1.15
same,glycan array binding signal (z-score),[32],1.71
same,glycan array binding signal (z-score),[33],-0.359
same,glycan array binding signal (z-score),[34],3.8
same,glycan array binding signal (z-score),[35],5.62
same,glycan array binding signal (z-score),[36],5.15
same,glycan array binding signal (z-score),[37],-0.304
same,glycan array binding signal (z-score),[38],-0.353
same,glycan array binding signal (z-score),[39],-0.001
same,glycan array binding signal (z-score),[40],-0.366
same,glycan array binding signal (z-score),[41],-0.248
same,glycan array binding signal (z-score),[42],-0.307
same,glycan array binding signal (z-score),[43],-0.359
same,glycan array binding signal (z-score),[44],3.14
same,glycan array binding signal (z-score),[45],-0.35
same,glycan array binding signal (z-score),[46],-0.324
